Activation (% of control) data for 66 compounds are collected here from PubChem BioAssay AID932 (The Scripps Research Institute Molecular Screening Center, 2007).

About 5,100 (2.5%) of roughly 200,000 compounds were called active. The sample as a whole holds a higher share of actives than the screen did. Unmarked numbers belong to inactive results.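 Rule for the calls: active = activation above the screen-wide mean activation plus 3 SD (cut at about 130% in these data); inactive = the rest.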

This assay can be described thus: potentiators of IFN-gamma driven STAT1 reporter – cell-based, HTS, luciferase reporter, primary screen (AID 932).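 Note: raw ratio to IFN-gamma control signal so 100% means no change and 0% no light.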 Conditions: NIH 3T3 STAT1-luciferase reporter, luminescence, at 5.5 µM, hits give high values, 100% = IFN-gamma alone, no compound.
On to `CC(C)(C)NC(=O)CN1CCC(NC(=O)C23CC4CC(CC(C4)C2)C3)CC1`, for which the activation (% of control) was 96.5%.

On to `O=C(NC1CCC(O)CC1)c1ccc(S(=O)(=O)NCc2ccco2)cc1` (stereo unspecified), for which the activation (% of control) was 93.2%.

For `Cc1ccc(C(=O)N/C(=C/c2cccs2)C(=O)NCC2CCCO2)cc1` (stereo unspecified), the activation (% of control) is 99.5%.

For `Cc1ccc(-c2cc(C(=O)N3CCc4ccccc4C3)no2)cc1`, the activation (% of control) was 97.3%.

`COc1cc(-c2nc(-c3ccncc3)no2)cc(OC)c1OC`: the activation (% of control) is 97.3%.

Take `COc1ccc(-c2cn(-c3ccc(OC)cc3)c(=S)[nH]2)cc1`: the activation (% of control) is 110%.

With `O=C(C1CCN(C2CCN(Cc3ccc4cc(F)ccc4n3)CC2)CC1)N1CCCC1`, the activation (% of control) was 98.4%.

Take `Cc1ccc(-c2nc3ccccc3[nH]2)cc1N`: the activation (% of control) is 118%.

Consider `N#CCSc1nc2ccc(N3CCOCC3)cc2c(=O)n1CCc1ccccc1`, for which the activation (% of control) was 102%.

Consider `COc1ccccc1-c1cc(C(=O)N2CCCCC2)no1`, for which the activation (% of control) is 164% (active).

As for `CN(CCOc1ccc(Br)cc1)CC(=O)Nc1cccc(S(=O)(=O)NC2=NCCC2)c1`, the activation (% of control) was 97.5%.

With `COc1ccc2nc(Nc3nc4cc5c(cc4s3)OCCO5)sc2c1`, the activation (% of control) is 114%.

Consider `O=c1oc(-c2ccco2)nc2sc3c(c12)CCCCC3`, for which the activation (% of control) is 110%.

Turning to `OCCCN1c2ccccc2Nc2nnc(-c3ccccc3)cc21`, the activation (% of control) was 156% (active).

In the case of `CN1CCN(c2ccc(NC(=O)c3ccc4c(c3)[nH]c(=O)n4Cc3ccc(F)cc3)cc2)CC1`, the activation (% of control) is 98.7%.

For the compound `O=C(NCc1cccnc1)c1cccc(-c2cc3ccccc3oc2=O)c1`, the activation (% of control) is 97.6%.

As for `Cc1ccc(N/N=C2\COC(C)(C)CC2=O)cc1`, the activation (% of control) was 142% (active).

For the compound `COc1ccc(/C=C/C(=O)Nc2ccc(C34CC5CC(CC(O)(C5)C3)C4)cc2)cc1OC`, the activation (% of control) was 141% (active).

Turning to `COc1ccc(S(=O)(=O)N2CCN(C(=O)c3cc(C)oc3C)CC2)cc1`, the activation (% of control) is 90.8%.

Regarding `COc1ccc(-c2cc(C(=O)NC(Cc3c[nH]c4ccccc34)C(=O)O)c(C)o2)cc1OC` (stereo unspecified), the activation (% of control) is 93.3%.

Consider `N#CC(=C1CCCC1)c1nc(-c2ccc(Cl)cc2)cs1`, for which the activation (% of control) was 110%.

For `COC(=O)CCC(=O)N1CCCC(CO)(Cc2ccccc2)C1` (stereo unspecified), the activation (% of control) is 146% (active).

As to `COc1ccccc1Oc1nc(-c2cccnc2)nc2ccccc12`, the activation (% of control) was 102%.

With `COc1ccc(C2Nc3ccccc3C(=O)N2Cc2ccccc2)cc1Cn1nnc2ccccc21` (stereo unspecified), the activation (% of control) is 101%.

On to `CCOC(=O)/C(C#N)=C/c1ccc(N2CCCCC2)cc1`, for which the activation (% of control) is 155% (active).

On to `N#Cc1c(NC(=O)CCCl)sc2c1CCCCC2`, for which the activation (% of control) is 101%.

Take `CCCc1cc(-c2nc(-c3ccc(C)cc3)cs2)ccn1`: the activation (% of control) is 99.8%.

As for `COC(=O)CSc1nc(C)c2ccc(OC)cc2n1`, the activation (% of control) was 108%.

Consider `CCOc1ccc2nc(C(=O)N3CCCC(C)C3)sc2c1` (stereo unspecified), for which the activation (% of control) is 153% (active).

`COc1cc(SC)ccc1C(=O)Nc1cc(C)ccn1`: the activation (% of control) is 102%.

`CCN(CC)N=Nc1cccc(NC(C)=O)c1`: the activation (% of control) was 88.6%.

On to `Cn1c(=O)n(Cc2ccco2)c(=N)c2c3c(sc21)CCCC3`, for which the activation (% of control) is 103%.

Take `Cc1cccc(N=Nc2c(O)[nH]c3ccc(F)cc23)c1`: the activation (% of control) is 161% (active).

On to `NC(N)=N/N=C/c1ccc(Cl)c([N+](=O)[O-])c1`, for which the activation (% of control) is 93.6%.

With `COc1ccc(-c2csc(NC(=O)COC(=O)c3ccc(Br)o3)n2)cc1`, the activation (% of control) was 129% (active).

As to `NC(=O)Cc1ccc2sc(-c3ccccc3)nc2c1`, the activation (% of control) was 180% (active).

As to `CC1CCCCC1NC(=O)CN1CCC(O)(c2ccc3c(c2)OCO3)CC1` (stereo unspecified), the activation (% of control) was 102%.

Regarding `O=C(CCS(=O)(=O)c1cccc2nsnc12)N1CCN(c2ccccc2F)CC1`, the activation (% of control) was 106%.

In the case of `C/C(=N\Nc1nc2ccccc2[nH]1)c1cccs1`, the activation (% of control) is 147% (active).

For the compound `Cc1cc(C(=O)CC#N)c(C)n1-c1c(C)n(C)n(-c2ccccc2)c1=O`, the activation (% of control) is 102%.

As for `Cn1c(=NC(=O)c2ccco2)sc2cccc(F)c21`, the activation (% of control) is 135% (active).

Take `CC(=C/c1ccccc1)/C=N/NC(=O)c1cc(C)oc1C`: the activation (% of control) was 117%.

`O=C1CN(C(=O)COC(=O)c2cnc(Cl)c(Cl)c2)c2ccccc2N1`: the activation (% of control) is 92.8%.

On to `CNc1nc(Nc2ccc(C)c(Cl)c2)nc(N)c1[N+](=O)[O-]`, for which the activation (% of control) is 142% (active).

With `CCOC(=O)/C=c1\s/c(=C\c2ccc(C#N)cc2)c(=O)n1CC(=O)Nc1cccc(C)c1C`, the activation (% of control) was 102%.

`Cn1c(CNC(=O)c2ccccc2F)nnc1SCc1ccc(F)cc1`: the activation (% of control) was 103%.

For `C=CCC1(CC=C)CCCN1C(=O)CC1C(=O)NCCN1Cc1ccccc1OC` (stereo unspecified), the activation (% of control) is 98.1%.

For `Cc1cc(C)nc(N2CCC(C(=O)Nc3ccc4c(c3)OCCO4)CC2)n1`, the activation (% of control) was 101%.

As to `CN(C(=O)CSc1nnnn1-c1ccccc1)C1CCCCC1`, the activation (% of control) is 103%.

In the case of `c1ccc(-c2noc(-c3cccs3)n2)nc1`, the activation (% of control) was 104%.

Regarding `CC(/C=N/NC(=O)c1ccncc1)=C\c1ccco1`, the activation (% of control) was 98.5%.

As to `CC(C)C(O)C1CCN(Cc2nc(Cc3ccccc3Cl)no2)CC1` (stereo unspecified), the activation (% of control) was 105%.

Take `CCOc1ccc(C(C)=O)cc1COC(=O)c1cnc(Cl)c(Cl)c1`: the activation (% of control) is 101%.

As for `N#C/C(=C/c1cccc([N+](=O)[O-])c1)c1nnc2n1CCCCC2`, the activation (% of control) was 100%.

In the case of `COc1cc(/C=N/N=C(\N)c2nonc2N)cc(OC)c1OC`, the activation (% of control) was 102%.

Consider `O=C(NNC(=O)C1C2CCC(C2)C1C(=O)O)c1ccc(Cl)cc1` (stereo unspecified), for which the activation (% of control) was 110%.

Regarding `O=C(CSc1nnc(-c2ccco2)n1Cc1ccccc1)NC(=O)NCc1ccco1`, the activation (% of control) is 101%.

`C=CS(=O)c1sc(Cl)c(N2CCOCC2)c1[N+](=O)[O-]` (stereo unspecified): the activation (% of control) is 86.3%.

As for `Cc1nc2nc[nH]n2c(=O)c1C/C=C/c1ccccc1`, the activation (% of control) is 102%.

For `Cc1ccc(-n2nc(C)c(/C=N/NC(=O)c3cccs3)c2Cl)cc1`, the activation (% of control) was 106%.

For the compound `Cc1ccnc(NC(=O)c2ccc(NC(=O)c3ccco3)cc2)c1`, the activation (% of control) is 129% (active).

`O=C(NC1CCCC1)C(NS(=O)(=O)c1ccc(Br)s1)c1ccccc1` (stereo unspecified): the activation (% of control) is 94.7%.

Turning to `COc1cc(C(=O)OCc2ccc([N+](=O)[O-])cc2)cc(OC)c1OC`, the activation (% of control) was 104%.

Regarding `O=C(OCc1ccccc1F)c1ccc2c(c1)OCCO2`, the activation (% of control) was 139% (active).

On to `CC(C)c1ccc(NC(=O)NC2CCCCC2)cc1`, for which the activation (% of control) was 180% (active).

`O=C(CCn1c(SCC(=O)c2ccccc2)nc2ccccc2c1=O)NCc1ccc(F)cc1`: the activation (% of control) was 94.6%.
